Measurements: PubChem BioAssay (NCATS)
Records with an inconclusive call do not appear. Activity calls are given as the source filed them. Unless noted, calls come from the whole dose curve.

Assays:
[1] = target: Cytochrome P450 3A4 (Homo sapiens) (UniProt P08684); assay: qHTS Assay for Activators of Cytochrome P450 3A4 (AID 885; active = well fitted curve in the direction sought with a large enough effect; an effect the other way counts as inactive or inconclusive; note: nearly all actives have a fitted effect of over 65% in size)
Cytochrome P450 3A4 (Homo sapiens), sequence (P08684 whole entry, looked up): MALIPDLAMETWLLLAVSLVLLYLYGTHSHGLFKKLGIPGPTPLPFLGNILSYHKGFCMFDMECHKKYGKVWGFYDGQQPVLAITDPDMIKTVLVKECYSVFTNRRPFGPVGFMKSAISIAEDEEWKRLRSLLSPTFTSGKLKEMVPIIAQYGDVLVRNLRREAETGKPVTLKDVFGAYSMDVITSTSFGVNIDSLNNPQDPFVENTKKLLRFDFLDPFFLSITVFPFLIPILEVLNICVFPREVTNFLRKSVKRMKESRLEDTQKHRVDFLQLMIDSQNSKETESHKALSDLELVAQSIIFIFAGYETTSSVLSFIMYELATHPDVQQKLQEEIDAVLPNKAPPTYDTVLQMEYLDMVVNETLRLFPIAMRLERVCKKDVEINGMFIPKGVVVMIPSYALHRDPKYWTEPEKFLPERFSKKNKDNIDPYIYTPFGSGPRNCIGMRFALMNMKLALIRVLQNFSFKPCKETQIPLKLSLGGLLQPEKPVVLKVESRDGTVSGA
Procedure, shortened: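 CYP3A4 activity: Luciferin-PPXE O-dealkylation, 25uM substrate, 200mM KPO4, RT throughout. Read-out is luciferase luminescence; higher values reflect activation.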

[2] = Cell Viability - LYMP2-003 (AID 965; active = well fitted curve in the direction sought with a large enough effect; an effect the other way counts as inactive or inconclusive;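 note: potency is the fitted concentration of half-maximal effect; cells exposed to compounds for 24 h before reading; nearly all actives have a fitted effect of over 50% in size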)
Procedure, shortened: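 Seed 2500 lymphoblastoid cells/well; incubate 5 hr, 37 C; add compounds; incubate 24 hr, 37 C; add CellTiter-Glo, 30 min RT; read luminescence. AC50 from Hill fit.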

[3] = Cell Viability - LYMP2-005 (AID 967; active = well fitted curve in the direction sought with a large enough effect; an effect the other way counts as inactive or inconclusive; note: potency is the fitted concentration of half-maximal effect)
Procedure, shortened: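 Acute cytotoxicity is scored as a concentration-dependent drop in intracellular ATP in human lymphoblastoid LYMP2-005 cells after 24 h compound treatment. ATP is quantified by luciferase luminescence, and AC50 is derived by Hill-equation modelling.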

[4] = target: Bile acid receptor (Homo sapiens) (UniProt Q96RI1); assay: qHTS assay for small molecule agonists of farnesoid X receptor signaling (AID 588527); conditions: HEK293T FXR-UAS-bla, beta-lactamase ratio, 16 h; activation: stronger effect = higher value;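 note: series mostly up to about 77 µM; 0% = vehicle basal and 100% = reference agonist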
Bile acid receptor (Homo sapiens), sequence (Q96RI1 whole entry, looked up): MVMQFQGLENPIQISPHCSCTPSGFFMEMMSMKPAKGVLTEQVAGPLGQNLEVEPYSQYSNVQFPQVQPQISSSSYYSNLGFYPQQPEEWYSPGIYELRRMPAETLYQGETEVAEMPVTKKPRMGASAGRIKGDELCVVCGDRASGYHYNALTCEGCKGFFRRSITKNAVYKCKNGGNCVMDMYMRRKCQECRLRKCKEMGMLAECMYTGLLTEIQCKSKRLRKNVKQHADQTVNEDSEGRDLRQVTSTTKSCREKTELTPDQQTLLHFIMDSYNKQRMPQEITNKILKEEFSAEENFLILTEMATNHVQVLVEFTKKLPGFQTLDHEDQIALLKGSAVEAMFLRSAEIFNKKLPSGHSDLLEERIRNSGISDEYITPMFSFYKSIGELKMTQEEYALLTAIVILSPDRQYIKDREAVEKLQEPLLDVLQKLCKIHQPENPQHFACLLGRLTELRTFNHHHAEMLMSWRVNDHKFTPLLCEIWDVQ
Procedure, shortened: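 FXR-UAS-bla HEK293T, 10% dialyzed FBS; cpds up to 92 uM titration, 16 h 37 C; CCF4 dye 2 h RT; fluorescence. Normalized to chenodeoxycholic acid 100 uM (100%) and DMSO (0%); Hill fit gives EC50, efficacy.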

[5] = target: Peroxisome proliferator-activated receptor delta (Homo sapiens) (UniProt Q03181); assay: qHTS assay for small molecule agonists of peroxisome proliferator-activated receptor delta signaling (AID 588534);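 note: 0% = DMSO basal wells and 100% = positive control agonist at 10 µM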
Peroxisome proliferator-activated receptor delta (Homo sapiens), sequence (Q03181 whole entry, looked up): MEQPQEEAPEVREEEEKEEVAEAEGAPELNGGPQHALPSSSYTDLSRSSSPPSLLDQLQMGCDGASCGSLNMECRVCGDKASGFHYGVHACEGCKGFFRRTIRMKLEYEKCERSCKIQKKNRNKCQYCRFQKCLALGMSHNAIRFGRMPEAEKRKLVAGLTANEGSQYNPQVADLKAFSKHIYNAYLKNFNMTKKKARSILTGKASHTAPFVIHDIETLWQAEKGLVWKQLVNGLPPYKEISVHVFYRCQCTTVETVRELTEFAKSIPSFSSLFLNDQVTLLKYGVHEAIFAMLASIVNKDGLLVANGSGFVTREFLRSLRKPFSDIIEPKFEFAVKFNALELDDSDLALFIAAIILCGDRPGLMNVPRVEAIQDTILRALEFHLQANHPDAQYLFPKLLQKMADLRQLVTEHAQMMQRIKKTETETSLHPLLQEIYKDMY
Procedure, shortened: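 Agonist-mode qHTS; reporter cells, 5 hrs 37 C pre-incubation; compound titration, 18 hrs 37 C; CCF4 dye, 2 hrs RT; fluorescence read. EC50/efficacy via Hill fit.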

[6] = target: Thyroid hormone receptor beta (Homo sapiens) (UniProt P10828); assay: qHTS assay for small molecule agonists of thyroid hormone receptor beta signaling (AID 588545)
Thyroid hormone receptor beta (Homo sapiens), sequence (P10828 whole entry, looked up): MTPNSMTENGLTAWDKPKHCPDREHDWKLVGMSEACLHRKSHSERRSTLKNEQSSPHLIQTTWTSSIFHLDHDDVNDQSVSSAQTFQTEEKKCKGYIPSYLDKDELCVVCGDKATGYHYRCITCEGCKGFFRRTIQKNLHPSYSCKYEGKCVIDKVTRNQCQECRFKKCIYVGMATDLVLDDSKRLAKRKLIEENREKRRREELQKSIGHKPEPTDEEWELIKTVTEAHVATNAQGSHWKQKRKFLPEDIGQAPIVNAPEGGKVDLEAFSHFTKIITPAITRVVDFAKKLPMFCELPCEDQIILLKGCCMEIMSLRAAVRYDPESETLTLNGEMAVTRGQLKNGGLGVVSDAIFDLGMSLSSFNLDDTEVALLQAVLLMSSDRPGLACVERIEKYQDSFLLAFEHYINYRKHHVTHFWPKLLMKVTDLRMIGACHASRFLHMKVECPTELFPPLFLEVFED
Procedure, shortened: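 HEK 293 TR-UAS-bla; agonist mode; 18 hrs, 37 C; CCF4, ex 405/em 460 and 530 nm; norm. T3 10 nM = 100%, DMSO = 0%; Hill fit → EC50, efficacy.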

[7] = target: Glucocorticoid receptor (Homo sapiens) (UniProt P04150); assay: qHTS assay for small molecule agonists of glucocorticoid receptor signaling (AID 588532; active = well fitted curve in the direction sought with a large enough effect in the signal ratio, with a control signal flat; the % refers to the signal ratio;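 note: 100% = dexamethasone at 0.1 µM and 0% = DMSO only wells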); conditions: HeLa MMTV-bla, beta-lactamase ratio, agonist, 18 h; activation: stronger effect = higher value, percent of dexamethasone control, DMSO zero
Glucocorticoid receptor (Homo sapiens), sequence (P04150 whole entry, looked up): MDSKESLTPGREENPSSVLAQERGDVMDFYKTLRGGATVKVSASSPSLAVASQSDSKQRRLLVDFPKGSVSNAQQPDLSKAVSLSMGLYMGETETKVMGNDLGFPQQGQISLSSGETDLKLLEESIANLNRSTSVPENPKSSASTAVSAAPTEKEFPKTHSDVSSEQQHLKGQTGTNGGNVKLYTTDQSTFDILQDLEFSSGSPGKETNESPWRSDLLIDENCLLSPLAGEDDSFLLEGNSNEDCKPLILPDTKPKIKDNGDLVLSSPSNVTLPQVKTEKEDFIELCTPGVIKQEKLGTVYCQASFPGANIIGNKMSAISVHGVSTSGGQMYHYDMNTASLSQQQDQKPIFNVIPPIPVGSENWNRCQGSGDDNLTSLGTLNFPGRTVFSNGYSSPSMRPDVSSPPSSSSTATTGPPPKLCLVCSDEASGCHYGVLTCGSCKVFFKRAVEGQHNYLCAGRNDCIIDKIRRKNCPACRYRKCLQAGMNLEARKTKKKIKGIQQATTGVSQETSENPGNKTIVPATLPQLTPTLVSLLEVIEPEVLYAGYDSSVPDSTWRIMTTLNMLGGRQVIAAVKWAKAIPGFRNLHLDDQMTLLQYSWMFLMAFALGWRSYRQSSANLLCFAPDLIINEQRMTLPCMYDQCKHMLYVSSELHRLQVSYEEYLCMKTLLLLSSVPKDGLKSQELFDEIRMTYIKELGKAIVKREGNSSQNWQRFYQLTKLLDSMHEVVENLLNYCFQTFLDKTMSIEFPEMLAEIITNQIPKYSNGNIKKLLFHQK
Procedure, shortened: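 Cells were plated and rested 3-5 h at 37 C, compounds were added in titration and incubated 18 h, then CCF4 substrate was loaded for 2 h at RT before reading blue/green fluorescence. EC50 came from Hill-equation fitting.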

[8] = target: Glucocorticoid receptor (Homo sapiens) (UniProt P04150); assay: qHTS assay for small molecule antagonists of glucocorticoid receptor signaling (AID 588533; active = well fitted inhibition curve with a large enough effect in the signal ratio, with a control signal flat, not every such curve was filed as active; the % refers to the signal ratio; note: % is set by controls: 0 for no effect and ±100 for the full control effect)
Procedure, shortened: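 Antagonist-mode qHTS: compound titrations added to GRE-bla HeLa cells, then dexamethasone 2 nM final; 18 h, 37 C. CCF4 FRET fluorescence normalized to dexamethasone and DMSO; IC50 from Hill fit.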

[9] = qHTS assay for small molecule antagonists of peroxisome proliferator-activated receptor delta signaling (AID 588535; active = well fitted inhibition curve with a large enough effect in the signal ratio, with a control signal flat, not every such curve was filed as active; the % refers to the signal ratio;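 for max response: cells co-treated with a PPAR-delta agonist as stimulator during compound exposure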); conditions: HEK293T PPARd-UAS-bla, beta-lactamase FRET ratio, 18 h; 460 nm channel
Procedure, shortened: (§1)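 Fluorescence from CCF4-loaded GeneBLAzer PPAR-delta-UAS-bla HEK293T cells (2 hrs RT loading) quantified reporter inhibition after an 18 hr, 37 C compound exposure across a titration.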

[10] = target: Peroxisome proliferator-activated receptor delta (Homo sapiens) (UniProt Q03181); assay: as above
Procedure, shortened: as §1

[11] = target: Vitamin D3 receptor (Homo sapiens) (UniProt P11473); assay: qHTS assay for small molecule antagonists of vitamin D receptor signaling (AID 588541);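 note: receptor activated by calcitriol during compound treatment; series mostly up to about 77 µM; % is set by controls: 0 for no effect and ±100 for the full control effect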
Vitamin D3 receptor (Homo sapiens), sequence (P11473 whole entry, looked up): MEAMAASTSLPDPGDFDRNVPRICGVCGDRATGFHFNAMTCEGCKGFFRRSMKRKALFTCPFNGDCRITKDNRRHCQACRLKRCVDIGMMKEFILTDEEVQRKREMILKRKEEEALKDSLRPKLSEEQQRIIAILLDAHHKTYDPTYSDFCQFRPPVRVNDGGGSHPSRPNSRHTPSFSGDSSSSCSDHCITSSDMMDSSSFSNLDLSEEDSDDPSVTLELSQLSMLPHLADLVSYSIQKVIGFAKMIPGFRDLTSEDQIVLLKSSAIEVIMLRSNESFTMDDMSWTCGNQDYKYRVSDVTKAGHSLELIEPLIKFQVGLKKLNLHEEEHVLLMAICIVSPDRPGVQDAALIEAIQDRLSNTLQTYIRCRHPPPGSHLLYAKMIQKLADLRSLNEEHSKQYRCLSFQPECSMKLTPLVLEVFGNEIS
Procedure, shortened: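 VDR-UAS-bla HEK293T cells in 2% charcoal-stripped FBS were stimulated with 1-alpha,25-dihydroxyvitamin D3 (3 nM final) plus compound for 16 h at 37 C. The beta-lactamase CCF4 readout was normalized to 50 nM agonist and DMSO, and Hill fits gave IC50.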

[12] = target: Vitamin D3 receptor (Homo sapiens) (UniProt P11473); assay: qHTS assay for small molecule agonists of vitamin D receptor signaling (AID 588543);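 note: 0% = DMSO basal and 100% = reference agonist control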
Procedure, shortened: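 Reporter cells (HEK293T, VDR-UAS-bla) were seeded in medium with 2% charcoal-stripped serum and incubated 5 h, then compounds in concentration series were added for 16 h at 37 °C. Stimulation was scaled between DMSO basal and 50 nM 1α,25-dihydroxyvitamin D3.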

[13] = qHTS assay for small molecule agonists of retinoid X receptor alpha signaling (AID 588544); conditions: HEK293T RXRa-UAS-bla, beta-lactamase reporter, 18 h; 530 nm emission;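 for activation: 0% = DMSO basal wells and 100% = reference agonist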
[14] = target: Retinoic acid receptor RXR-alpha (Homo sapiens) (UniProt P19793); assay: as above
Retinoic acid receptor RXR-alpha (Homo sapiens), sequence (P19793 whole entry, looked up): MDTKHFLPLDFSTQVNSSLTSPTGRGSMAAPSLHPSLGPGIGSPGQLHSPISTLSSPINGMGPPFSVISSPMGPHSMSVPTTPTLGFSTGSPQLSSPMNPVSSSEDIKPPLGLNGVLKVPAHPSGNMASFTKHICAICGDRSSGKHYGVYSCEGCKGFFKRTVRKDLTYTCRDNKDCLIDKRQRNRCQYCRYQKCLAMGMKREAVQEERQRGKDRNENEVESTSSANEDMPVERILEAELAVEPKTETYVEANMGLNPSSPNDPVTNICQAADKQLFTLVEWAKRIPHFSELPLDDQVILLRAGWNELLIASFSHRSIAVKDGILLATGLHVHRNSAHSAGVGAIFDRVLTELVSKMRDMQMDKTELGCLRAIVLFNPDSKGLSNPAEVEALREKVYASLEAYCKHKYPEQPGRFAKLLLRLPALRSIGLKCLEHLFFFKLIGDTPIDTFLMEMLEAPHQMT

[15] = qHTS assay for small molecule activators of the p53 signaling pathway (AID 651743; active = well fitted activation curve with a large enough effect in the signal ratio, not every such curve was filed as active; the % refers to the signal ratio; note: series mostly up to about 92 µM; % of control where 0% means no effect); conditions: HCT-116 p53RE-bla, beta-lactamase FRET ratio, 16 h; activation: stronger effect = higher value
Procedure, shortened: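 Following 16 hours of compound exposure at 37 C, HCT-116 cells bearing the p53RE-bla reporter were loaded with LiveBLAzer B/G FRET substrate for 2 hours at room temperature and fluorescence intensity was recorded.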

[16] = qHTS assay for small molecule activators of the nuclear factor-kappa B (NF-kB) signaling pathway (AID 651749; active = well fitted activation curve with a large enough effect in the signal ratio; the % refers to the signal ratio; note: series mostly up to about 77 µM; % of control where 0% means no effect); conditions: NF-kB-bla ME-180 cells, beta-lactamase FRET ratio, 16 h; activation: stronger effect = higher value
Procedure, shortened: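 In this qHTS format, compounds acting as activators increase NF-kB-driven beta-lactamase in ME-180 cells, measured as disrupted FRET after 16 hr exposure at 37C and 5% CO2.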

[17] = qHTS assay for environmental chemicals that activate the Aryl hydrocarbon Receptor (AhR) signaling pathway (AID 651777; active = well fitted curve in the direction sought with a large enough effect; an effect the other way counts as inactive or inconclusive; note: % of control where 0% means no effect; nearly all actives have a fitted effect of over 15% in size); conditions: 1A2-DRE human hepatoma cells, luciferase, 24 h; activation: stronger effect = higher value
Procedure, shortened: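 Human hepatoma 1A2-DRE cells, stably carrying a dioxin response element and CYP1A2 promoter driving luciferase, were exposed to compounds for 24 hr at 37 C and 5% CO2. Luciferase signal was then read after 30 min One-Glo at room temperature.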

[18] = target: Peroxisome proliferator-activated receptor alpha (Homo sapiens) (UniProt Q07869); assay: qHTS assay for small molecule agonists of the peroxisome proliferator-activated receptor alpha (PPARalpha) signaling pathway (AID 651778; active = well fitted curve in the direction sought with a large enough effect; an effect the other way counts as inactive or inconclusive; note: % of control where 0% means no effect); conditions: PathHunter PPARalpha complementation, chemiluminescence, 6 h; max response: stronger effect = higher value
Peroxisome proliferator-activated receptor alpha (Homo sapiens), sequence (Q07869 whole entry, looked up, the tested form may be a part): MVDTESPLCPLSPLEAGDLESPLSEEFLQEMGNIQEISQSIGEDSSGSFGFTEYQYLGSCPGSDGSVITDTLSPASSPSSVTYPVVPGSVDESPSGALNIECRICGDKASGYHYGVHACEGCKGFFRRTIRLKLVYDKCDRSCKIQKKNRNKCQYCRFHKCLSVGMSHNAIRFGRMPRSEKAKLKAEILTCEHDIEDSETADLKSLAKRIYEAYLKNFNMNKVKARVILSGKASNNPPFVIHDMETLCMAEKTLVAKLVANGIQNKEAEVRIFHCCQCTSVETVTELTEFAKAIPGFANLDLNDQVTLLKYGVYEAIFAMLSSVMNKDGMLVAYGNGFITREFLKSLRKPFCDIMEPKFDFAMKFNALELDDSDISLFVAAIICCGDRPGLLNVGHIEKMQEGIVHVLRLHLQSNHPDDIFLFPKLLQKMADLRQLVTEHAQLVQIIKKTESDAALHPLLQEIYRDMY
Procedure, shortened: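 Enzyme-fragment complementation assay in which ligand-bound PPARalpha translocates and forms an active enzyme that generates chemiluminescence. Cells were plated overnight, exposed to compound for 6 hr at 37 C, and then given detection reagent for 60 min at room temperature.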

[19] = qHTS assay for small molecule agonists of the antioxidant response element (ARE) signaling pathway measured by Nrf2-dependant transcriptional activity (AID 720636; active = well fitted curve in the direction sought with a large enough effect in the repeat runs; an effect the other way counts as inactive or inconclusive; note: % of control where 0% means no effect)
Procedure, shortened: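 ARE-luc HepG2 cells carrying an Nrf2-responsive luciferase reporter were plated in medium with 1% dialyzed FBS, left 6 hr at 37 C to attach, then exposed to compound for 16 hr. Luciferase luminescence was read after ONE-Glo addition.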

[20] = qHTS assay for small molecule agonists of the antioxidant response element (ARE) signaling pathway measured by Nrf2-dependant transcriptional activity - cell viability counter screen (AID 720653; active = well fitted curve in the direction sought with a large enough effect in the repeat runs; an effect the other way counts as inactive or inconclusive; note: % is set by controls: 0 for no effect and ±100 for the full control effect); conditions: ARE-bla HepG2 viability, CellTiter-Glo ATP luminescence, 16 h; max response: stronger effect = lower value
Procedure, shortened: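 ARE-bla HepG2 cells treated with compounds for 16 h at 37C; this counter screen measures viability as intracellular ATP by CellTiter-Glo luminescence after 30 min at room temperature.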

[21] = qHTS assay for cell viability of HEK293 cells (AID 743288; active = well fitted curve in the direction sought with a large enough effect; an effect the other way counts as inactive or inconclusive; note: % is set by controls: 0 for no effect and ±100 for the full control effect; nearly all actives have a fitted effect of over 50% in size); conditions: ATP luminescence (CellTiter-Glo), 18 h; max response: stronger effect = lower value
Procedure, shortened: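 Viable-cell counts were inferred from luciferase-based ATP content in HEK293 cells seeded at 2,000/well, pre-incubated ≥5 h, then dosed with DMSO-solubilised compounds for 18 h at 37 C.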

[22] = target: Nuclear receptor subfamily 1 group I member 2 (Rattus norvegicus) (UniProt Q9R1A7); assay: qHTS assay for small molecule activators of the rat pregnane X receptor (rPXR) signaling pathway (AID 651751; call rule not given here; note: 0% is about no effect); conditions: rPXR reporter cells, luciferase (One-Glo), 24 h
Nuclear receptor subfamily 1 group I member 2 (Rattus norvegicus), sequence (Q9R1A7 whole entry, looked up): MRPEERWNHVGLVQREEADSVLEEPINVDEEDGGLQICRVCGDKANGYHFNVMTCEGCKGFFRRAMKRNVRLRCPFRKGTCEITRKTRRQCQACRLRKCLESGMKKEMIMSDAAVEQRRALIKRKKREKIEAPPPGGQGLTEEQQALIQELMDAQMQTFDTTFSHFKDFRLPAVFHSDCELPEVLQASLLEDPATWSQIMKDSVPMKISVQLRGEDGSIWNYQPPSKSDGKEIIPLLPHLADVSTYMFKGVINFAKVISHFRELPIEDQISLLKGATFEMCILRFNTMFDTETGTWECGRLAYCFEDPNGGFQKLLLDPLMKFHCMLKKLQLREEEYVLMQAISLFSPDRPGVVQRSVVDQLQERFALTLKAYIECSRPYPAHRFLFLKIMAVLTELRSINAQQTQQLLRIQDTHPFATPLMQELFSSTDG

[23] = qHTS assay for small molecule activators of the human pregnane X receptor (PXR) signaling pathway (AID 720659; call rule not given here; note: 0% is about no effect)

Nc1ccc(-c2ccc(N)c(O)c2)cc1O
active: Potency [2] 50.1 µM | Potency [3] 50.1 µM
inactive: Potency [1] | activation [4] -0.21% | outcome [5]

CCOC(=O)[C@H](C)Oc1ccc(Oc2nc3ccc(Cl)cc3o2)cc1
inactive: activation [4] -2.5% | Potency [6]

CCCSC(=O)N(CCC)CCC
inactive: activation [7] -2.67% | Potency [8] | outcome [5] | Potency [10] | Potency [11] | outcome [12] | Potency [14] | Potency [6] | activation [15] 5.3% | activation [16] 0.695% | activation [17] 1.67% | max response [18] -0.593% | Potency [19] | max response [20] -2.88% | max response [21] -7.74% | max response [22] 1.18% | outcome [23]
26.4%: max response [9]
-0.108%: max response [13]
